Assay [1] in a line: A CellTox Green Cytotoxicity Assay to monitor cytotoxicity in HEK293 cells - 32 hour (AID 1224881). Note: nearly all actives have a fitted effect of over 40% in size. Note: potency is the fitted concentration of half-maximal effect. In short, it runs like this: (§1)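 Homogeneous no-lysis format: HEK293 cell suspension mixed with CellTox Green reagent, seeded, incubated 5 h at 37 C/5% CO2, then dosed by pintool with compound in DMSO.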
Assay [2] can be described thus: A CellTox Green Cytotoxicity Assay to monitor cytotoxicity in HepG2 cells - 0 hour (AID 1224882). Note: nearly all actives have a fitted effect of over 35% in size. In short, it runs like this:
(§2)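 Fluorescent DNA-binding dye, 600 HepG2 cells/well, 5 h preincubation then compound in DMSO; same plates read at 0–40 h, 37 C.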

A short description of assay [3]: A CellTox Green Cytotoxicity Assay to monitor cytotoxicity in HepG2 cells - 32 hour (AID 1224883). Note: nearly all actives have a fitted effect of over 50% in size. In short, it runs like this: as §2
The nature of assay [4]: A CellTox Green Cytotoxicity Assay to monitor cytotoxicity in HEK293 cells - 8 hour (AID 1224884). Note: nearly all actives have a fitted effect of over 35% in size. An outline of the steps:
as §1

Assay [5] can be described thus: qHTS RealTime-Glo MT Cell Viability Assay in HepG2 cells - 16 hour (AID 1224885). Note: nearly all actives have a fitted effect of over 50% in size. In short, it runs like this: (§3)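 Cells + NanoLuc/prosubstrate dispensed (600 cells/well) → 5 h at 37 C/5% CO2 → compounds in DMSO transferred → 40 h incubation at 37 C, luminescence read at 0, 8, 16, 24, 32, 40 h.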
In general terms: Quantitative high-throughput screening tests each substance at several concentrations.

Assay [6] can be described thus: qHTS RealTime-Glo MT Cell Viability Assay in HEK293 cells - 24 hour (AID 1224886). Note: top concentration of the series differs between compounds; nearly all actives have a fitted effect of over 50% in size. In short, it runs like this:
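Tox21 10K qHTS, HEK293, 600 cells/well, RealTime-Glo reagent co-dispensed with cells; 5 h preincubation, compound by pintool, 37 C, luminescence at 0–40 h.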

Assay [7] can be described thus: qHTS RealTime-Glo MT Cell Viability Assay in HEK293 cells - 8 hour (AID 1224887). Note: top concentration of the series differs between compounds; nearly all actives have a fitted effect of over 50% in size. An outline of the steps:
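Measured as luminescence from the same continuously cultured HEK293 wells at successive time points (0, 8, 16, 24, 32, 40 h) after compound addition. Reagent present from seeding; dosing at 5 h; incubation 37 C.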

Assay [8] can be described thus: A CellTox Green Cytotoxicity Assay to monitor cytotoxicity in HEK293 cells - 16 hour (AID 1224888). Note: nearly all actives have a fitted effect of over 35% in size. In short, it runs like this: as §1
Assay [9] can be described thus: qHTS RealTime-Glo MT Cell Viability Assay in HepG2 cells - 0 hour (AID 1224889). Note: nearly all actives have a fitted effect of over 50% in size. Note: potency is the fitted concentration of half-maximal effect. In short, it runs like this:
as §3

Assay [10] is described as follows: A CellTox Green Cytotoxicity Assay to monitor cytotoxicity in HepG2 cells - 8 hour (AID 1224890). Note: nearly all actives have a fitted effect of over 45% in size. An outline of the steps: as §2
A short description of assay [11]: qHTS assay to identify small molecule antagonists of the estrogen receptor alpha (ER-alpha) signaling pathway using the BG1 cell line in the presence of 0.1 nM 17-beta-estradiol - cell viability counter screen (AID 1259241). Note: nearly all actives have a fitted effect of over 40% in size. In short, it runs like this: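 Cytotoxicity counter-screen: live-cell protease activity measured by fluorescence (30 min reagent step) in the same wells. Cells were VM7Luc4E2 with endogenous ER-alpha and ERE-driven luciferase, treated 22 hr at 37C alongside 0.1 nM 17beta-estradiol final.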

The nature of assay [12]: qHTS assay to identify small molecule HDAC inhibitors - cell viability counter screen (AID 1259365). In short, it runs like this:
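CellTiter-Glo luminescence (30 min, room temperature) reported viability after a 2 h compound exposure at 37 C. Cells: wild-type HCT-116, 1,500 per well, seeded the night before.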

The nature of assay [13]: qHTS assay to identify small molecule agonists of the sonic hedgehog signaling (Shh) pathway - cell viability counter screen (AID 1259366). Note: nearly all actives have a fitted effect of over 50% in size. In short, it runs like this: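 Cytotoxicity counter screen: CellTiter-Fluor reagent added after 23 h compound exposure, then 1 h at 37C and fluorescence read. Cells were 3T3 Gli1-Luc, seeded 2,000 per well and dosed 4 h post-plating.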

The nature of assay [14]: qHTS assay to identify small molecule antagonists of the sonic hedgehog signaling (Shh) pathway - cell viability counter screen (AID 1259367). Note: nearly all actives have a fitted effect of over 55% in size. An outline of the steps:
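Cytotoxicity was assessed in parallel with Shh reporter activity by measuring live-cell protease fluorescence (CellTiter-Fluor) in NIH/3T3 cells stably carrying Gli1-Luc, treated with compound under conditioned medium stimulation for 23 hr plus 1 hr reagent incubation.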

Assay [15] in a line: qHTS assay to identify small molecule agonists of the sonic hedgehog signaling (Shh) pathway (AID 1259368; calls by dose curve;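 note: NIH/3T3-derived 3T3Gli1-Luc cells carrying a stable Gli1-driven firefly luciferase reporter; series mostly up to about 92 µM; nearly all actives have a fitted effect of over 15% in size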). An outline of the steps: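 Stable NIH/3T3 Gli1-Luc reporter clone; 24 hr cpd exposure after a 4 hr settling period; luminescence endpoint.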
The nature of assay [16]: qHTS assay to identify small molecule antagonists of the sonic hedgehog signaling (Shh) pathway (AID 1259369; calls by dose curve; note: nearly all actives have a fitted effect of over 45% in size; note: potency is the fitted concentration of half-maximal effect). In short, it runs like this: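 Gli1 transcriptional reporter (firefly Luc) in NIH/3T3 background, conditioned-medium activated. 24hr exposure, luminescence endpoint.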
A short description of assay [17]: qHTS assay to identify small molecule antagonists of the androgen receptor (AR) signaling pathway using the MDA cell line in the presence of 0.5 nM R1881 - cell viability counter screen (AID 1259242). Note: nearly all actives have a fitted effect of over 45% in size. In short, it runs like this:
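Human breast carcinoma MDA-kb2 cells, cultured without CO2, receive compounds alongside 0.5 nM (final) R1881 agonist. After 16 hr at 37C, viability is taken as live-cell protease signal.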

The target of assay [18] is Estrogen receptor (Homo sapiens) (UniProt P03372). Description: qHTS assay to identify small molecule antagonists of the estrogen receptor alpha (ER-alpha) signaling pathway using the BG1 cell line in the presence of 0.1 nM 17-beta-estradiol (AID 1259244). Note: nearly all actives have a fitted effect of over 50% in size. In short, it runs like this:
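Seeding of stripped-serum-adapted VM7Luc4E2 cells, 24 h attachment, compound transfer, then 0.1 nM final 17beta-estradiol; after 22 h incubation, ONE-Glo reagent and luminescence reading.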

The nature of assay [19]: qHTS assay to identify small molecule HDAC inhibitors (AID 1259364).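 Note: wild-type HCT-116 cells with endogenous class I/II HDAC activity; top concentration of the series differs between compounds; nearly all actives have a fitted effect of over 45% in size.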 In short, it runs like this: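 After a 2 hr compound incubation (37C, 5% CO2), HCT-116 cells seeded at 1,500/well the day before received HDAC-Glo reagent; signal read as luminescence after 30 min at room temperature.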
A short description of assay [20]: qHTS assay to identify small molecule phospholipidosis (PLD) inducers (AID 1259344; active = well fitted curve in the direction sought with a large enough effect; an effect the other way counts as inactive or inconclusive). An outline of the steps: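 Cells (HepG2, 900 per well) attach for 4 h, receive LipidTOX Red and compound together, incubate 24 h at 37 C, are fixed 30 min with paraformaldehyde/Hoechst, then imaged at one site per well.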

Results filed as inconclusive are left out. The source holds several records for some structures; these can differ, active in one and inactive in another. The source made the active and inactive calls. Unless noted, calls come from the whole dose curve; as a rule, active = well fitted curve in the direction sought with a large enough effect in the repeat runs; inconclusive = weak or mixed curves; inactive = no such curve, though single readings can be large; an effect the other way counts as inactive or inconclusive.

Chain of Estrogen receptor (Homo sapiens) (P03372 whole entry, looked up): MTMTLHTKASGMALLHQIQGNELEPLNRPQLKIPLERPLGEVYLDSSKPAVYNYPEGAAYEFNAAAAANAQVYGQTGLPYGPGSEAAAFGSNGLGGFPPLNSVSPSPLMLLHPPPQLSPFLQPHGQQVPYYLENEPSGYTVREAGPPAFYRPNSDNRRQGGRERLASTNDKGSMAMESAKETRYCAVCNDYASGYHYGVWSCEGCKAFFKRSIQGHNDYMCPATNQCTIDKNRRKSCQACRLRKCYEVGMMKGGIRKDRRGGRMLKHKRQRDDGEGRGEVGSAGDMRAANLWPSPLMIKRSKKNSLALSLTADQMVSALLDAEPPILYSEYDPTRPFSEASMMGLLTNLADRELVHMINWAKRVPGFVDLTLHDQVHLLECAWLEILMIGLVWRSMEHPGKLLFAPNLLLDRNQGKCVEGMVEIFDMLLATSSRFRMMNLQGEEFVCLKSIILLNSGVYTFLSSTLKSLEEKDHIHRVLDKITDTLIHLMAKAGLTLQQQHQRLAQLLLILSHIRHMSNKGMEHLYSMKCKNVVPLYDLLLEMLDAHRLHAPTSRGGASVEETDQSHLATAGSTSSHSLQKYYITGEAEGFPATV

On to `Cc1cc(Cl)ccc1OCCCC(=O)O`, for which the Potency result in [1], in assay [2], in assay [3], in assay [4], in assay [5] and in assay [6] was “inactive” each time. In addition, the Potency entry in assay [7], in assay [8], in assay [9], in assay [10], in assay [11] and in [13] was “inactive” each time. Besides, the Potency result in assay [14], in [15] and in assay [16] was “inactive” each time. The call in assay [12] was inactive.
On to `O=C(NC(=O)c1c(F)cccc1F)Nc1ccc(Cl)cc1`, for which the Potency entry in [1], in assay [2], in assay [3], in assay [4], in assay [5] and in assay [7] was “inactive” each time. The Potency result in assay [8], in assay [9], in assay [10], in [11], in assay [17] and in assay [18] was “inactive” each time. Further, the Potency result in assay [13], in assay [14], in assay [15] and in assay [16] was “inactive” each time. The compound was called inactive in [12].
In the case of `CNC(=O)N(C)c1nnc(C(C)(C)C)s1`, the Potency entry in assay [1], in assay [2], in [3], in assay [4], in assay [5] and in assay [6] was “inactive” throughout. Further, the Potency result in assay [7], in assay [8], in [9], in [10], in assay [11] and in [18] was “inactive” throughout. Also, the Potency result in [13], in [14], in [15] and in assay [16] was “inactive” throughout. Besides, the result in [12] was inactive.
With `COP(=S)(OC)Oc1ccc([N+](=O)[O-])cc1`, the Potency result in [1], in assay [2], in assay [4], in assay [5], in assay [6] and in [7] was “inactive” each time. Moreover, the Potency result in assay [8], in assay [9], in assay [10], in [11], in [17] and in [18] was “inactive” each time. Besides, the Potency result in assay [19], in assay [13], in assay [14], in [15] and in assay [16] was “inactive” in each case. In addition, in assay [12], the compound was called inactive.
`C[C@]12CCC(=O)C(O)=C1CC[C@@H]1[C@@H]2CC[C@]2(C)C(=O)CC[C@@H]12`: the Potency entry in assay [1], in [2], in assay [3], in assay [4], in assay [5] and in [6] was “inactive” each time. Further, the Potency entry in assay [7], in assay [8], in [10], in assay [11], in [18] and in assay [13] was “inactive” each time. The Potency result in assay [14] and in [15] was “inactive” throughout. The Potency in [9] is 21.9 µM (active) and inactive. Moreover, in assay [12], the result was inactive.
As for `Cc1cccc(N)c1N`, the Potency entry in assay [1], in [2], in assay [3], in assay [4], in [5] and in [6] was “inactive” throughout. For the same compound, the Potency result in assay [7], in assay [8], in [9], in assay [10], in [11] and in assay [19] was “inactive” throughout. Also, the Potency entry in [13] and in assay [14] was “inactive” throughout. Also, in [12], the call was inactive. Also, the Potency in assay [16] was 29.6 µM (active) and inactive.
As for `CCOc1cc(Oc2ccc(C(F)(F)F)cc2Cl)ccc1[N+](=O)[O-]`, the Potency result in assay [1], in [2], in assay [3], in assay [4], in assay [5] and in [8] was “inactive” throughout. The Potency entry in assay [9], in assay [10], in assay [11], in [18], in assay [19] and in [13] was “inactive” each time. In addition, the Potency entry in [14], in assay [15] and in assay [16] was “inactive” throughout. The call in assay [12] was inactive.
Regarding `C#C[C@]1(O)CC[C@H]2[C@@H]3CCC4=CC(=O)CC[C@]4(C)[C@H]3CC[C@@]21C`, the Potency in [1] is 49 µM (active). Moreover, the Potency entry in [2], in [3], in assay [4], in assay [5], in assay [6] and in assay [7] was “inactive” in each case. For the same compound, the Potency entry in [8], in assay [10], in assay [11], in [13], in assay [14] and in assay [15] was “inactive” in each case. In addition, the Potency result in assay [16] was “inactive”. The compound was called inactive in assay [20] and in assay [12].

These data come from PubChem BioAssay (Tox21).
